# Assays:
# Assay in all cases: PBM binding z-score (relative to random genomic background probes); higher = stronger binding; sequences stand for … in GC…GCGATTGACAGCGTAGAATGAAGG
# [1] = system: FXR:RXRa (NR concentration 270 nM, RXRa partner concentration 90 nM)
# How it was run: (§1)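 For binding z-scores, the reference was random background probes on custom Agilent 4×180K protein-binding microarrays. These arrays were incubated 1 h with ligand-free nuclear receptor dimers in PBS pH 7.4, 2% milk, 0.02% Triton X-100, 1 mM DTT, 0.2 mg/mL BSA and 0.4 mg/ml salmon testes DNA. Fluorescence was scanned after antibody detection of each partner (one per run) and regression-normalized.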
# [2] = system: LXRa:RXRa (NR concentration 270 nM, RXRa partner concentration 90 nM)
# How it was run: as §1
# [3] = system: LXRa homodimer (NR concentration 270 nM)
# How it was run: as §1
# [4] = system: LXRb:RXRa (NR concentration 270 nM, RXRa partner concentration 90 nM)
# How it was run: as §1
# [5] = system: LXRb homodimer (NR concentration 270 nM)
# How it was run: as §1
# [6] = system: PPARa:RXRa (NR concentration 270 nM, RXRa partner concentration 90 nM)
# How it was run: as §1
# [7] = system: PPARg:RXRa (NR concentration 180 nM, RXRa partner concentration 90 nM)
# How it was run: as §1
# [8] = system: PPARg:RXRa 270nM:90nM, anti-RXR (NR concentration 270 nM, RXRa partner concentration 90 nM)
# How it was run: as §1
# [9] = system: PPARg:RXRa 30nM:10nM, anti-RXR (NR concentration 30 nM, RXRa partner concentration 10 nM)
# How it was run: as §1
# [10] = system: PPARg:RXRa 90nM:30nM, anti-RXR (NR concentration 90 nM, RXRa partner concentration 30 nM)
# How it was run: as §1
# [11] = system: PPARg:RXRa DBDmut IVT, anti-RXR (DBD mutation: RXRa K156A/R161A, NR concentration 270 nM, RXRa partner concentration 90 nM)
# How it was run: as §1
# [12] = system: PPARg:RXRa IVT, anti-PPARg (NR concentration 270 nM, RXRa partner concentration 90 nM)
# How it was run: as §1
# [13] = system: PPARg DBDmut:RXRa IVT, anti-PPARg (DBD mutation: PPARg1 K132A/R137A, NR concentration 270 nM, RXRa partner concentration 90 nM)
# How it was run: as §1
# [14] = system: PPARg DBDmut IVT, anti-PPARg (DBD mutation: PPARg1 K132A/R137A, NR concentration 270 nM)
# How it was run: as §1
# [15] = system: PPARg homodimer (NR concentration 180 nM)
# How it was run: as §1
# [16] = system: PXR:RXRa (NR concentration 270 nM, RXRa partner concentration 90 nM)
# How it was run: as §1
# [17] = system: PXR homodimer (NR concentration 270 nM)
# How it was run: as §1
# [18] = system: RARa:RXR (NR concentration 270 nM, RXRa partner concentration 90 nM)
# How it was run: as §1
# [19] = system: RARa homodimer (NR concentration 270 nM)
# How it was run: as §1
# [20] = system: RARb:RXRa (NR concentration 270 nM, RXRa partner concentration 90 nM)
# How it was run: as §1
Sequence,PBM binding z-score [1],PBM binding z-score [2],PBM binding z-score [3],PBM binding z-score [4],PBM binding z-score [5],PBM binding z-score [6],PBM binding z-score [7],PBM binding z-score [8],PBM binding z-score [9],PBM binding z-score [10],PBM binding z-score [11],PBM binding z-score [12],PBM binding z-score [13],PBM binding z-score [14],PBM binding z-score [15],PBM binding z-score [16],PBM binding z-score [17],PBM binding z-score [18],PBM binding z-score [19],PBM binding z-score [20]
ACTAGTTGGGCAGCTGAGGTCACACACAATTCGG,2.42,2.48,1.5,2.74,0.155,3.31,1.34,1.8,0.192,1.26,1.04,1.73,0.77,0.164,2.17,4.46,1.48,4.23,0.707,3.05
GCTTACGGGTCAAAGGTAATAGCATGAATAGAAT,6.06,4.07,-0.0184,4.32,0.154,6.32,9.59,8.1,7.14,8.44,4.96,5.28,1.42,0.842,1.61,4.26,-0.182,6.23,0.248,3.87
CAAACTAGGTCAAGAGATCAAAGTCCGCTTCCCG,3.4,2.88,0.62,1.95,0.064,5.17,8.04,6.89,4.87,6.68,8.62,8.28,2.03,2.4,2.15,1.51,0.0869,2.57,0.821,3.92
CAAACTAGGTCACCGGAAGGTAAAAGTCCGCATG,4.56,3.72,0.573,2.66,0.507,5.39,9.08,7.23,5.39,7.11,8.41,8.97,5.23,6.11,4.02,2.47,0.103,3.44,0.872,4.32
AGAACGAGGGCACGCTGAGTTGATAGCCGAGTAG,0.799,0.509,-0.574,0.154,-0.961,2.17,2.04,1.7,-0.0721,0.936,4.46,4.04,0.489,0.266,0.0307,1.21,-0.287,0.916,-0.217,2.42
TCCTGTAGATCAAAGGTTAAGAAAGCCGAAGCCT,1.59,2.18,-0.208,2.2,-0.193,4.17,7.57,7.55,8.09,8.13,1.82,3.04,-0.37,0.441,1.34,1.72,-0.679,2.85,-0.272,1.78
CCTAGCTGGCCAATCTGGGTCACTCAAGGCTTGA,0.656,0.35,-0.714,0.665,-1.32,2.6,1.43,1.89,-0.389,1.26,3.93,4.25,-0.85,-1.11,-0.162,0.708,-0.934,1.02,-1.02,1.09

# — the supplement of paper PMC6555819
